# Experimental data taken from paper PMC10726135, “HNF4α isoforms regulate the circadian balance between carbohydrate and lipid metabolism in the liver”.
# Over roughly 18,000 sequences, “log2 normalized intensity” has its median near 0.39; the highest 2% begin near 6.6. This is one part of a sample in which the highest values are shown more often than they occur.
# Target: T1, HNF4alpha2 (COS-7 nuclear extract) (Homo sapiens, UniProt P41235 1-474)
# T1 sequence: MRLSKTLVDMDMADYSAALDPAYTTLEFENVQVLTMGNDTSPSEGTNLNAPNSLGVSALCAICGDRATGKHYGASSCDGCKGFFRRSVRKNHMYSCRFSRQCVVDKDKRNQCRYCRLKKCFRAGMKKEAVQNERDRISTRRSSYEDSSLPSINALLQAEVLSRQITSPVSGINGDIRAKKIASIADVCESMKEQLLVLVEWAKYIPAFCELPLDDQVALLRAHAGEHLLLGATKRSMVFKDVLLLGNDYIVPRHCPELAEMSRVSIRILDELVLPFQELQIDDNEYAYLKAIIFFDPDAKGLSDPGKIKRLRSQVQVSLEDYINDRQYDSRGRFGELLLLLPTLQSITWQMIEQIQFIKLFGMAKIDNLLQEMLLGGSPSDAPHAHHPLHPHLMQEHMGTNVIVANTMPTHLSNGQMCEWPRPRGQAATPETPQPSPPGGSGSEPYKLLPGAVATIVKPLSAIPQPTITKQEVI
# Experiment: protein-binding microarray; COS-7 nuclear extract on double-stranded Agilent 4x180k PBM; binding buffer, salt, pH and temperature not given in the material; high values mean tight binding
# Settings: chain copies: 2; label: 3' end of strand 1 on the slide; dsDNA, one strand shown
# Summary of the method: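 Binding signal is the background-corrected, normalized gProcessedSignal calculated by Agilent software. It was measured by applying nuclear extracts of COS-7 cells transiently transfected with a human HNF4α isoform expression vector to a custom Agilent SurePrint G3 4x180k array of ~44,000 double-stranded ~60-nt test sequences in quadruplicate, then imaging bound HNF4α on an Agilent G2565CA scanner at 2-µm resolution.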
row,Sequence,binding signal [log2 normalized intensity]
1,AATTCCAGTTTGGACTTTGATCCTGATGACGCCTAGGGAGATTAGAGTATCGGTCGA,9.15
2,GAAGGAGCACCAATGACCTTTGACCCTTCTGCCTAGGGAGATTAGAGTATCGGTCGA,11.1
3,GATCAAAGGTCGGTTTTAGGACAACATGAGGCCTAGGGAGATTAGAGTATCGGTCGA,4.52
4,ACCTTTAGCACCGTAAGAGAGTATTTCCCAGCCTAGGGAGATTAGAGTATCGGTCGA,1.13
5,CAGAGAGAAGCCACTGCGACCTTTGCCCTCGCCTAGGGAGATTAGAGTATCGGTCGA,9.89
6,TCAAATATTTGGATAATGTGCCCTTTGTACGCCTAGGGAGATTAGAGTATCGGTCGA,6.6
7,AGCCTCTCACAGTAGCCCAGGTCCTTTGGTGCCTAGGGAGATTAGAGTATCGGTCGA,0.178
8,AGTTGGAAAATATTTCTCTGAACTTTGACCGCCTAGGGAGATTAGAGTATCGGTCGA,8.41
9,ATACGATAATGTCAAACATCTTATATCAACGCCTAGGGAGATTAGAGTATCGGTCGA,0.675
10,CTTGGGGGAGGAGGGCAACCTTTGAACTGGGCCTAGGGAGATTAGAGTATCGGTCGA,5.3
11,CCCAGGTACGGAGGACAGCCACCCGTGCTTGCCTAGGGAGATTAGAGTATCGGTCGA,-0.928
12,CTCAGTCATACCACATGGATGGATTCAGATGCCTAGGGAGATTAGAGTATCGGTCGA,0.259
13,TCCCTTGCTCCACCCTTCTATCCCCTTATCGCCTAGGGAGATTAGAGTATCGGTCGA,2.8
14,CCAGTTCTTTTGACCTTTGCCTCATTCTTAGCCTAGGGAGATTAGAGTATCGGTCGA,6.03
15,TTGAACACCACAAGTTTGAACTGCACAGGCGCCTAGGGAGATTAGAGTATCGGTCGA,-0.333
16,ATGGGATGACCTTTGAGCAATAGGAAATGGGCCTAGGGAGATTAGAGTATCGGTCGA,4.18
17,ATCCACCCATCCAAAGGTCAGCAATCTCAAGCCTAGGGAGATTAGAGTATCGGTCGA,2.93
18,CCTCCAGGCCCCAGCCACGCCCTCTAACCCGCCTAGGGAGATTAGAGTATCGGTCGA,2.92
19,ACAGTAGACTTTTTTTTTCTTAATTGCCCTGCCTAGGGAGATTAGAGTATCGGTCGA,2.84
20,CTCTCTTTCTTCCCCCACTCCAAGTTCCTTGCCTAGGGAGATTAGAGTATCGGTCGA,4.22
21,CTGAGCCTCAGAACCATTTGTGAGGATGGGGCCTAGGGAGATTAGAGTATCGGTCGA,-0.528
22,GTGGTCCTAAGACTGACCTTTGATCATTTGGCCTAGGGAGATTAGAGTATCGGTCGA,8.56

row,Sequence,binding signal [log2 normalized intensity]
1,CACTGGGGTCATGGAGCTGGAGGGCAAAGGGCCTAGGGAGATTAGAGTATCGGTCGA,3.25
2,AAAGGTCATCGCACCGGCAGGGGAGAACTTGCCTAGGGAGATTAGAGTATCGGTCGA,0.284
3,TAAGTTTAAGTCCAGAAAAGACCAAAAAGGGCCTAGGGAGATTAGAGTATCGGTCGA,0.39
4,AAACTCTGAAGGCAAATTCTTAGAATTGCAGCCTAGGGAGATTAGAGTATCGGTCGA,-0.775
5,GAAGGAGAGAGAGGGAGAGTGGCCTTTGGAGCCTAGGGAGATTAGAGTATCGGTCGA,2.89
6,GAGTGTCCTGCCCCCTGGAGGAGTGAGGGAGCCTAGGGAGATTAGAGTATCGGTCGA,1.34
7,TGTTTCCAATAGGTTTGATTTCAGCATGTTGCCTAGGGAGATTAGAGTATCGGTCGA,1.59
8,TCATCGCACCGGCAGGGGAGAACTTCCTCCGCCTAGGGAGATTAGAGTATCGGTCGA,-0.988
9,AAGAGATAAAAGAGAAGATAATGGATTGGGGCCTAGGGAGATTAGAGTATCGGTCGA,-0.492
10,TGCGTGTTATCTATGGAACATGGACTTTGAGCCTAGGGAGATTAGAGTATCGGTCGA,8.74
11,CCTTTTTTGAAGGTTAAAGTCCATTTTTGAGCCTAGGGAGATTAGAGTATCGGTCGA,6.53
12,TCAGATGAGACTTTGGACTTTTGAACTAAGGCCTAGGGAGATTAGAGTATCGGTCGA,6.42
13,TCTTTTCTAAGATATTTGCATAGGCATTGTGCCTAGGGAGATTAGAGTATCGGTCGA,1.94
14,CATGACCTTTGGACTGTGACCCCACCTCTCGCCTAGGGAGATTAGAGTATCGGTCGA,7.45
15,TTTCTTAATTGCCCTTTGCCCTTTGCCCAAGCCTAGGGAGATTAGAGTATCGGTCGA,8.01
16,TGAGAATCTGACCTTTGGTTAACTTCTTAAGCCTAGGGAGATTAGAGTATCGGTCGA,4.02
17,ATCTCAAATAGCTGGGTCTCACTCTGACCCGCCTAGGGAGATTAGAGTATCGGTCGA,3.32
18,CTTTGACCCTGTTTTGTAAACTCCCTTTGAGCCTAGGGAGATTAGAGTATCGGTCGA,1.78
19,TTGTTCAATAAGCAATACATTGAACTTTGAGCCTAGGGAGATTAGAGTATCGGTCGA,7.41
20,TAAGTCACTGGGCTGATGACCTTTGACTGAGCCTAGGGAGATTAGAGTATCGGTCGA,7.08
21,CAGAGGCTTCCTCTTTGGTGCAAAGGTCAGGCCTAGGGAGATTAGAGTATCGGTCGA,6.86
22,AGCTGGACTTTGAACTTCATGTGTGGTGCAGCCTAGGGAGATTAGAGTATCGGTCGA,6.21

row,Sequence,binding signal [log2 normalized intensity]
1,CAGGGTCAATGTCCCCTTAGGAATAGTATCGCCTAGGGAGATTAGAGTATCGGTCGA,2.14
2,CCTTTCATGTACTGTTCAGTTCCTATTTCAGCCTAGGGAGATTAGAGTATCGGTCGA,1.72
3,GCTGTGTCCCACAGGGAAAGTATGGGTCAGGCCTAGGGAGATTAGAGTATCGGTCGA,1.12
4,GGGCTTTTGTCACATTCCAGACTTTGTACAGCCTAGGGAGATTAGAGTATCGGTCGA,4.95
5,GAGTGGACTTTGGCTTATGCAAATGTTATGGCCTAGGGAGATTAGAGTATCGGTCGA,4.25
6,ATGTACATGGACTTTGAACCAAGATATGCTGCCTAGGGAGATTAGAGTATCGGTCGA,6.75
7,GCTGGTTGCCCCTTTGACCCTCGGGCCTCCGCCTAGGGAGATTAGAGTATCGGTCGA,5.62
8,CTTTAGGACTTTGAACCTTGGGTCTGTAATGCCTAGGGAGATTAGAGTATCGGTCGA,6.04
9,GTATCTCTTCGCCTTGCTTATCTGGGAGGGGCCTAGGGAGATTAGAGTATCGGTCGA,-0.214
10,AACATGGACTTTGTTGTTTGCCTCTGAAAAGCCTAGGGAGATTAGAGTATCGGTCGA,2.31
11,CAAAGCATAGCAAGAGTGACCTTTGCTCCAGCCTAGGGAGATTAGAGTATCGGTCGA,8.97
12,GCTGTCTACTCTGGGGGTCAGCAATGGTAAGCCTAGGGAGATTAGAGTATCGGTCGA,1.8
13,CTTTAACGACCTTTGGACTTGAATTATCCTGCCTAGGGAGATTAGAGTATCGGTCGA,7.84
14,CATCTGAACTCTTCATGGACTCCTCTTATCGCCTAGGGAGATTAGAGTATCGGTCGA,1.6
15,AGTGAACTCAAAGAAAAGTTATGTTGGGCAGCCTAGGGAGATTAGAGTATCGGTCGA,1.17
16,TTACAACGCTGTTGTCTGTGACTGGGGTCAGCCTAGGGAGATTAGAGTATCGGTCGA,3.66
17,AAAGGTCATTTCTGCTTGCAACCAAAGGAGGCCTAGGGAGATTAGAGTATCGGTCGA,1.52
18,TGGGCCCACAGATGATCAAAGGTCAGTCTTGCCTAGGGAGATTAGAGTATCGGTCGA,6.53
19,ATGCCGGCGTGACCCCCACTGCCTGCCTGCGCCTAGGGAGATTAGAGTATCGGTCGA,3.81
20,AAGTGGTATCCTGCAGTCAGTCTGATTGGTGCCTAGGGAGATTAGAGTATCGGTCGA,0.556
21,TTGAAAGTTTGGTGGACTTTGGCCGTGAAGGCCTAGGGAGATTAGAGTATCGGTCGA,6.79
22,TCAGCACTGAGAGATTACATTTGACTGAGGGCCTAGGGAGATTAGAGTATCGGTCGA,-0.895

row,Sequence,binding signal [log2 normalized intensity]
1,CTCTAACCACTTTGAAATAGTGACCTCTGCGCCTAGGGAGATTAGAGTATCGGTCGA,4.36
2,CTCTGAGATTCGGTGAGGGATTGTTTAGGTGCCTAGGGAGATTAGAGTATCGGTCGA,0.957
3,GACATTCCTTCAGCGTGAACTTTGACATGAGCCTAGGGAGATTAGAGTATCGGTCGA,5.5
4,CAGTTTGACCTTTGCATTCTTACCCAAGCCGCCTAGGGAGATTAGAGTATCGGTCGA,4.4
5,ACTGATCTCTGGCTTGATCCCTGAACTTTGGCCTAGGGAGATTAGAGTATCGGTCGA,3.32
6,GGAGAGAGTTTGGCCCCAGTTCCCATGGACGCCTAGGGAGATTAGAGTATCGGTCGA,1.18
7,GACCTTGTTTTCAATGACTACCTGTTACCCGCCTAGGGAGATTAGAGTATCGGTCGA,1.45
8,TTATGCAGACCTTTGCCCTTTGTTTACATAGCCTAGGGAGATTAGAGTATCGGTCGA,5.27
9,TTCTCCAGGAAGTTCAGGCCTCGGCTTCATGCCTAGGGAGATTAGAGTATCGGTCGA,-0.98
10,TGTGATGTGAAGAGTGTGGACTTTCACCTCGCCTAGGGAGATTAGAGTATCGGTCGA,8.12
11,CTAGTGTACAGGTGACCTTTGGAATGAACCGCCTAGGGAGATTAGAGTATCGGTCGA,7.14
12,GGTGTAAGCTCTGGAGTCCAAAGGTCAGCAGCCTAGGGAGATTAGAGTATCGGTCGA,8.34
13,TCAGAGCAGGTGAACGACTTGACAAAGGTCGCCTAGGGAGATTAGAGTATCGGTCGA,3.22
14,AGGAGGAGGTTCCTGGAACTCTGACCTTTGGCCTAGGGAGATTAGAGTATCGGTCGA,5.97
15,TGATGACTTTTGACCCCAGGGGAAACTCCAGCCTAGGGAGATTAGAGTATCGGTCGA,3.99
16,AATCCCTTAGGCTTTTGCACTTTACTCAGAGCCTAGGGAGATTAGAGTATCGGTCGA,3.14
17,CCCCTTCTTAACATCAGAAGTTGGACTTTGGCCTAGGGAGATTAGAGTATCGGTCGA,7.59
18,AATCTGAATTAACTCTTTACACAGTTCTGAGCCTAGGGAGATTAGAGTATCGGTCGA,-0.00196
19,CTGCCAAAGCTCACAGATGTGGAATGAAACGCCTAGGGAGATTAGAGTATCGGTCGA,-0.0699
20,ACTCAGGATACCTAAGCCCCATGCTGATAAGCCTAGGGAGATTAGAGTATCGGTCGA,1.32
21,AAGGATCAAGGACCTGCTCTGGGGCTACCTGCCTAGGGAGATTAGAGTATCGGTCGA,-0.978
